Records with an inconclusive call do not appear. A call without a number means that no potency is given here. Active and inactive are the calls of the source. Calls come from the whole dose curve; as a rule, active = well fitted cell-killing curve with a large enough effect in the repeat runs; inconclusive = weak or mixed curves, or effect the other way; inactive = flat fitted curve, though single readings scatter.

For 40 compounds, Potency results are on record in PubChem BioAssay (Tox21).

The assay can be described thus: qHTS RealTime-Glo MT Cell Viability Assay in HEK293 cells - 8 hour (AID 1224887). Note: top concentration of the series differs between compounds; nearly all actives have a fitted effect of over 50% in size. The settings on record: RealTime-Glo luminescence; series mostly up to 76.8 µM. From the text: U.S. Tox21 Program National Center for Advancing Translational Sciences [NCATS] NIH Chemical Genomics Center [NCGC] U.S. Environmental Protection Agency [EPA] National Institutes of Environmental Health Sciences [NIEHS] National Toxicology Program [NTP] U.S. Food and Drug Administration [FDA] Tox21 Assay Overview: Measure of cell viability is critical in the cell-base assay. Analysis of cell viability is necessary for the characterization of cell responses to cytotoxic drugs and environmental stress. A RealTime-Glo MT Cell Viability Assay to monitor cell viability in real time of continues cell culture during 40 hours of compound treatment was used to screen Tox21 10K library compounds in Hek293 cells. The RealTime-Glo MT Cell Viability Assay is a nonlytic, homogeneous, bioluminescent method to measure cell viability in real time using a simple, plate-based method. The assay involves adding NanoLuc luciferase and a cell-permeant prosubstrate to cells in culture. Viable cells reduce the proprietary prosubstrate to generate a substrate for NanoLuc luciferase. This substrate diffuses from cells into the surrounding culture medium, where it is rapidly used by the NanoLuc Enzyme to produce a luminescent signal. The signal correlates with the number of viable cells, making the assay well suited for cytotoxicity studies.
Tox21 Assay Protocol Summary: The mixture of Hek293 cell suspension and reagents were dispensed at 600cells/6 ul/well in 1536-well tissue culture treated black solid bottom plates using a Multidrop dispenser. After the assay plates were incubated at a 37 C/5% CO2 incubator for 5 hours, 23 nL of compounds dissolved in DMSO, positive and negative controls was transferred to the assay plate by a pintool work station. The plates were incubated at 37 C for 40 hours. The luminescence intensity were measured at 0h, 8h, 16h, 24h, 32h and 40h time points using ViewLux plate reader during compound treatment.
On the technique in general: In qHTS, concentration-response curves come from the screen itself.
`C1CNCCN1`: the Potency result was “inactive”.
As for `O=[N+]([O-])c1ccc(O)cc1`, the Potency entry is “inactive”.
For `O=C(O)Cc1cccc2ccccc12` the value was “inactive”; for `Cc1cccc(Nc2cc(Cl)nc(SCC(=O)O)n2)c1C`, “inactive”; for `O=C(O)CN(CC(=O)O)CC(=O)O`, “inactive”.
As for `COC(=O)c1ccc(C=O)cc1`, the Potency entry was “inactive”.
Take `C=CCOC(=O)CC(C)C`: the Potency result is “inactive”.
For `CC(C)(C)NCC(O)c1ccc(O)c(CO)c1` (stereo not given) the value was “inactive”; for `CCCCOC(=O)CCCCCCCCC(=O)OCCCC`, “inactive”.
Consider `CCOCCO`, for which the Potency entry was “inactive”.
Consider `CC(C)Cc1ccc(C(C)C(=O)O)cc1` (stereo not given), for which the Potency entry is “inactive”.
Take `Cc1ccc(O)c(-n2nc3ccccc3n2)c1`: the Potency entry was “inactive”.
`C[C@]12C[C@H](O)[C@H]3[C@@H](CCC4=CC(=O)CC[C@@]43C)[C@@H]1CC[C@@H]2C(=O)CO`: the Potency entry was “inactive”.
Consider `CCN1CCCC1=O`, for which the Potency result is “inactive”.
The entry for `CC(C)=CCC/C(C)=C/CO` is “inactive”; for `CC(=O)Oc1ccccc1C(=O)O` it is “inactive”; for `CN(C)Cc1cc(CN(C)C)c(O)c(CN(C)C)c1` it is “inactive”.
In the case of `COc1cc(C=O)ccc1O`, the Potency entry is “inactive”.
As to `COC(=O)C1CCC(C(=O)OC)CC1` (stereo not given), the Potency result was “inactive”.
For `Cn1cnc2c1c(=O)[nH]c(=O)n2C` the value was “inactive”; for `COc1cc2c(c(OC)c1OC)-c1ccc(OC)c(=O)cc1[C@@H](NC(C)=O)CC2`, “inactive”; for `NC(=O)N/N=C/c1ccc([N+](=O)[O-])o1`, “inactive”.
As to `CCc1cc(C(N)=S)ccn1`, the Potency result is “inactive”.
For `C[C@]12C=CC(=O)C=C1CC[C@@H]1[C@@H]2C(=O)C[C@@]2(C)[C@H]1CC[C@]2(O)C(=O)CO`, the Potency result was “inactive”.
Take `OC[C@@H](O)[C@@H](O)[C@H](O)[C@H](O)CO`: the Potency result is “inactive”.
For `CC1=NN(c2ccccc2)C(=O)C1`, the Potency entry was “inactive”.
For the compound `CC(C)CC(C)CC(O)CC(C)C` (stereo not given), the Potency entry was “inactive”.
For `N[C@@H](Cc1c[nH]c2ccc(O)cc12)C(=O)O`, the Potency entry was “inactive”.
On to `COc1cc(O)c(C(=O)c2ccccc2)cc1S(=O)(=O)O`, for which the Potency result was “inactive”.
With `CC1=C(/C=C/C(C)=C/C=C/C(C)=C/C(=O)O)C(C)(C)CCC1`, the Potency entry was “inactive”.
`COc1ccccc1NC(=O)CC(C)=O`: the Potency result is “inactive”.
For `O=C1OC(c2ccc(O)cc2)(c2ccc(O)cc2)c2ccccc21`, the Potency entry was “inactive”.
Consider `NC(=O)NO`, for which the Potency result is “inactive”.
For the compound `C=C(C)OC(C)=O`, the Potency result was “inactive”.
For `c1ccc2[nH]c(-c3cscn3)nc2c1` the value was “inactive”.
In the case of `O=C(OCc1ccccc1)c1ccccc1`, the Potency result was “inactive”.
Consider `CCn1cc(C(=O)O)c(=O)c2ccc(C)nc21`, for which the Potency result is “inactive”.
On to `C#C[C@]1(O)CC[C@H]2[C@@H]3CCc4cc(O)ccc4[C@H]3CC[C@@]21C`, for which the Potency result is “inactive”.
As to `CN/C(=C\[N+](=O)[O-])NCCSCc1ccc(CN(C)C)o1`, the Potency entry is “inactive”.
In the case of `CC1(C)O[C@@H]2[C@@H](CO[C@@]3(COS(N)(=O)=O)OC(C)(C)O[C@@H]23)O1`, the Potency entry is “inactive”.
